Screening results as filed in PubChem BioAssay.
Shown are actives, neighbours in structure and some others; about 27% of the full set was active somewhere.
Cav3 T inh: Cav3.2 calcium influx blockers – cell-based, Fluo-4 calcium fluorescence, FDSS, MLSMR library, primary screen | Voltage-dependent T-type calcium channel subunit alpha-1H (Homo sapiens), O95180 | Cav3.2-expressing cells; stronger effect = lower value | B-score at 10 µM | 4% of 100,000 active | AID 449739, 2010;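 active = single-dose well whose peak fluorescence ratio is a statistical outlier from its plate by either plate-standardised score or position-corrected B-score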
CYP2C9 inh: blockers of cytochrome P450 2C9 activity – biochemical, luminescence, ADME assay, primary screen | P11712 | CYP2C9 Supersomes, luciferin-H conversion | inhibition, % at 5 µM | 20% of 96,000 active;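 active = blocking of liver enzyme CYP2C9 beyond about 50% at 5 µM, limit read from the data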
Target sequence (P11712 whole entry, looked up): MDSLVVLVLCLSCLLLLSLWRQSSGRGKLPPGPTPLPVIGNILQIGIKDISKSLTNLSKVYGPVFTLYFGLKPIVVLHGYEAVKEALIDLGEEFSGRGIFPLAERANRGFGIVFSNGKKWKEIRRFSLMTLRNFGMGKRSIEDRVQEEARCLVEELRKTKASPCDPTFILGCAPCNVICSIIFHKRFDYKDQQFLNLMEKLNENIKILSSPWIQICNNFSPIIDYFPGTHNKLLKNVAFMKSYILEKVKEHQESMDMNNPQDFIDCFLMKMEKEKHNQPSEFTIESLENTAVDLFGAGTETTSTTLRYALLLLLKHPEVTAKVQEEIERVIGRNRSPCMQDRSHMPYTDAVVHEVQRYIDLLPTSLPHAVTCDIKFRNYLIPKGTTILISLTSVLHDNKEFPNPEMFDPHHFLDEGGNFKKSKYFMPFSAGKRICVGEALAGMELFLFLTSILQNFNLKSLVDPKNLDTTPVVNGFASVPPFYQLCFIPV
CYP2C19 activ: human CYP2C19 activators, primary screen, biochemical, luminescence; Cytochrome P450 2C19 (Homo sapiens), P33261; recombinant CYP2C19, luciferin-H EGE luminescence; stronger effect = higher value; 0 = fully inhibited enzyme, 1 = untreated enzyme; activation factor at 5 µM; 96,000 tested, under 10 active; AID 1025, 2008;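 active = activation factor of at least 2 at 5 µM in the primary screen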;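 note: 0 = wells with 2.5 mM tranylcypromine and 1 = vehicle-only wells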
CYP2C9 act: human CYP2C9 activators, primary screen, biochemical, luminescence | recombinant CYP2C9, luciferin-H conversion; stronger effect = higher value; factor 1 = untreated enzyme, 0 = blocked | activation factor at 5 µM | 1.4% of 96,000 active | AID 1024, 2008;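 active = activation factor of 2 or more for CYP2C9 at a 5 µM dose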;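 note: 0 = sulfaphenazole-blocked wells and 1 = vehicle-only wells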
CYP2C19 inhib: blockers of cytochrome P450 2C19 activity – biochemical, luminescence, ADME assay, primary screen; 21% of 96,000 active; inhibition, % at 5 µM; P33261; CYP2C19 Supersomes, luciferin-H EGE luminescence, 30 min;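 active = CYP2C19 inhibition above a set limit at 5 µM in the primary screen, cut at about 50% in these data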;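 note: plate controls were negative control wells for no effect and 2.5 mM tranylcypromine positive control for full effect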
An asterisk follows results filed as active; nt = not tested or not shown.

SMILES	Cav3 T inh	CYP2C9 inh	CYP2C19 activ	CYP2C9 act	CYP2C19 inhib
CCOC(=O)CC1=CC(C)(CC(=O)OCC)C(C#N)(C#N)C(N)=C1C#N (stereo not drawn)	0.081	79*	0.8	0.2	21
COc1cc(C2C(C#N)=C(N)Oc3cc(O)ccc32)cc2c1OCO2 (stereo not drawn)	-3.7	91*	0.1	0.1	93*
O=C(c1cccs1)N(Cc1ccccn1)Cc1ccco1	0.52	44	0.5	0.6	54*
CCOC(=O)c1c(C=O)c(C)n(Cc2ccccc2Cl)c1C	-3.2	94*	0	0.1	98*
Cc1nnc(NC(=O)CSc2nc(C(C)C)nc3ccccc23)s1	1.7	66*	0.9	0.3	8
Cc1cccc(C)c1OCCn1nc(C(=O)O)c2ccccc2c1=O	-0.95	1	0.7	1	28
CCOc1ccc(C2Nc3cccc4cccc(c34)N2)cc1OC	-0.15	nt	nt	nt	nt
O=C(N/N=C/c1cccc(Oc2ccc([N+](=O)[O-])cc2[N+](=O)[O-])c1)c1cncc(Br)c1	2.3	nt	nt	nt	nt
COc1ccccc1N(CC(=O)NC(C)(C)C)C(=O)C1CSC(=O)C1 (stereo not drawn)	0.44	nt	nt	nt	nt
CCOc1ccc(C(=O)NCc2ccncc2)cc1OCC	0.098	49	0.6	0.5	40
CCCc1cc2c(cc1NC(=O)c1ccccc1Cl)OCO2	0.28	49	0.1	0.5	94*
CCOC(=O)CC1C(=O)NCCN1Cc1cccc(C(F)(F)F)c1 (stereo not drawn)	0.5	-20	0.4	1.2	55*
O=C(CNC(=O)c1ccccc1F)OC(C(=O)Nc1cc(C(F)(F)F)ccc1Cl)c1ccccc1 (stereo not drawn)	-5.4*	-11	0.8	1.1	16
Cc1cccc(N2CCN(C(=O)CCCSc3nc4ccccc4[nH]3)CC2)c1C	-5.5*	44	0.6	0.6	42
COc1ccc(CNC(=O)C2CCN(S(=O)(=O)c3cc(OC)ccc3OC)CC2)cc1	0.47	-87	0.4	1.9	65*
CCOc1cc(C(=O)NC(C)c2ccncc2)cc(OCC)c1OCC (stereo not drawn)	1.8	80*	0.2	0.2	80*
CCOC(=O)[C@H](CCc1ccccc1)N[C@@H](C)C(=O)N1[C@H](C(=O)O)C[C@@H]2CCC[C@@H]21	0.66	nt	nt	nt	nt
O=C(CSc1ccc2c(c1)OCCO2)NCC1CCCO1 (stereo not drawn)	0.39	2	0.8	1	24
O=C(COc1ccc(-c2nnco2)cc1)N1CCN(S(=O)(=O)c2ccccc2)CC1	-0.89	67*	0.2	0.3	84*
CCCCNC(=O)c1cc(-c2ccc(F)cc2)on1	-0.78	nt	nt	nt	nt
O=C(NCc1ccccc1)N1CCC(c2nc3ccccc3[nH]2)CC1	-0.1	10	1.1	0.9	-14
Cc1cccc(OCC(=O)O/N=C(\N)Cc2ccc(Cl)cc2)c1	-0.35	-7	1	1.1	1
CC(=O)c1c(N2CCC(C(N)=O)CC2)nc(=S)n(-c2ccccc2)c1C	-0.93	-3	1	1	0
S=c1[nH]nc(-c2ccc(Br)o2)n1Cc1ccccc1	-3.9	60*	0.4	0.4	61*
O=C(c1cc2n(n1)C(C(F)(F)F)CC(c1ccc(F)cc1)N2)N1CCCC1 (stereo not drawn)	0.25	23	1	0.8	5
SMILES	Cav3 T inh	CYP2C9 inh	CYP2C19 activ	CYP2C9 act	CYP2C19 inhib
CCn1nnnc1SCC(=O)c1cccc(OC)c1	0.18	42	0.2	0.6	76*
COCCn1c(=NC(=O)CSC(C)=O)sc2cc(OC)ccc21	-5.9*	44	0.9	0.6	8
CCC(NC(=O)c1cccc(Cn2cc([N+](=O)[O-])cn2)c1)c1ccc(C(C)C)cc1 (stereo not drawn)	-4.3*	96*	0.6	0	44
N#Cc1c(NC(=O)CSc2nnc(-c3ccccc3O)n2-c2ccccc2)sc2c1CCCC2	-4.8*	67*	0.3	0.3	74*
CC(C)CC(=O)N1CCN(Cc2cccc(F)c2)CC1	0.28	-4	0.4	1	59*
COc1ccccc1-c1c(C(F)(F)F)oc2cc(OC(=O)c3ccccc3[N+](=O)[O-])ccc2c1=O	-0.47	62*	0.5	0.4	55*
COc1ccc(C2(CNC(=O)Cc3ccc(OC)c(OC)c3)CCOCC2)cc1	0.83	-17	1.1	1.2	-11
O=C(O)CCSc1nnc(-c2cccnc2)n1-c1ccccc1	1.7	-4	1	1	-1
COc1ccc(S(=O)(=O)N(Cc2cc3cc(C)ccc3[nH]c2=O)CC2CCCO2)cc1 (stereo not drawn)	-0.012	60*	0.7	0.4	25
CC1C(C#N)=C(N)OC2=C1C(=O)CC(C)(C)C2 (stereo not drawn)	nt	11	0.9	0.9	8
O=c1c(Cl)nc2cc(Cl)ccc2n1CCNc1ncc(C(F)(F)F)cc1Cl	2.3	47	0.3	0.5	73*
COc1ccc(OC)c(NC(=O)C2CCN(c3ncccn3)CC2)c1	1	-18	0.7	1.2	26
COc1ccc2cc(CN(Cc3cccnc3)S(=O)(=O)c3ccccc3)c(=O)[nH]c2c1	1.6	49	0.6	0.5	43
Cc1ccc(NC(=O)c2c(C(F)(F)F)nn(C)c2SCc2cccc(C(F)(F)F)c2)cc1C	-0.18	92*	0.5	0.1	46
COc1ccccc1-n1c(C)cc(SC)c(C(C)=O)c1=S	0.35	36	0.5	0.6	48
CCOc1ccc(OCC)c(N=c2oc3c(C)ncc(CO)c3cc2C(N)=O)c1	nt	21	1	0.8	-2
CCOC(=O)c1nnn(-c2nonc2N)c1CSc1ccccc1	-1.4	49	0.8	0.5	16
CC(C)(C)n1nnnc1C(c1cccs1)N(Cc1cccnc1)Cc1ccccc1Cl (stereo not drawn)	-3.9	92*	0	0.1	96*
CCCN(CCC)S(=O)(=O)c1cc(Br)cc2c1N(C(=O)CC)CC2	-0.22	42	0.9	0.6	9
Cc1[nH]c2ccccc2c1C1(O)C(=O)N(C(C)C)c2ccccc21 (stereo not drawn)	-2.9	6	0.1	0.9	95*
CC1(C)CC(=O)c2cc(C(=O)NCc3ccco3)c(=O)n(-c3ccccc3)c2C1	4.1*	-5	0.9	1.1	9
COc1ccc(C2C(C#N)=C(N)N3C(=C2C#N)Sc2ccccc23)cc1 (stereo not drawn)	-0.71	18	0.9	0.8	8
N#CC1=C(N)N(c2ccc(Br)cc2)C2=C(C(=O)CCC2)C1c1cccnc1 (stereo not drawn)	nt	52*	0.8	0.5	21
